# Bioassay records: PubChem BioAssay, National Center for Advancing Translational Sciences (NCATS)
# Sampled rows, rich in hits. Any-hit rate of the full collection: about 3.8%.
# HT1080 IDH1KD tx: kills HT-1080 cells with IDH1 knockdown; HT-1080 IDH1 knockdown viability, ATP luminescence, 48 h; Potency, µM (titrated, usually from 46.1 µM), inactives show at the highest dose activity, negative = toxicity, most hits filed as cytotoxic; hit rate 2% among 360,000; AID 686971;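 further: 0% = DMSO wells and -100% = cell-free medium wells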
#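 Luminescent ATP read-out (CellTiter-Glo, 10 min at room temperature) after 48 h compound exposure at 37 °C gave viability of IDH1-knockdown HT-1080 cells. Activity was normalised to DMSO and cell-free wells, then fitted as concentration-response curves.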
# HT1080-NT tox: kills 2HG-producing HT-1080-NT fibrosarcoma cells; HT-1080-NT fibrosarcoma viability, CellTiter-Glo ATP luminescence, 48 h; Potency, µM (top dose mostly 46.1 µM), for the others: at the top dose activity, negative = less viability, most hits filed as cytotoxic; hit rate 1.6% among 360,000;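 further: NT is the 2HG producing partner of a matched IDH1 knockdown line; 0% = DMSO-treated cells and -100% = media-only wells without cells; nearly all actives have a fitted effect of over 55% in size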
#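 750 cells/well, RPMI + 5% FBS; 2 h settle, compound pin-transfer, 48 h at 37 degrees C. CellTiter-Glo 10 min RT, luminescence. Normalized to DMSO and media-only wells.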
# ATXN2 expr inh: inhibitors of ATXN2 expression | HEK-293 ATXN2-luciferase reporter, luminescence, 24 h | Potency, µM (doses to about 57 µM), for the others: at the highest dose activity change, negative = inhibition, hits mostly inhibitors | hit rate 0.72% among 360,000 | AID 1745845; further: on the % scale 0 is the no-effect control and ±100 the full control effect; nearly all actives have a fitted effect of over 55% in size
#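 qHTS (up to 57 uM final) was run with 24 h compound exposure of reporter cells at 37 °C. Each well was multiplexed: SteadyGlo luminescence measured ATXN2-luciferase expression after a fluorogenic Gly-Phe-AFC viability readout (25 uM final).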
# ATXN viability: cell viability loss in ATXN counter-screen | Potency, µM (top dose mostly 56.7 µM), hits mostly cytotoxic | hit rate 0.49% among 400,000 | S2 cells (HEK-293 line with an ATXN2-luciferase reporter) viability, CellTiter-Fluor protease fluorescence, 24 h; further: nearly all actives have a fitted effect of over 40% in size
# HepG2 viability: kills HepG2 cells in TGF-b inhibitor counter-screen. Potency, µM (series often up to 46.1 µM), for the others: at the highest dose activity change, negative = cytotoxicity, most hits filed as cytotoxic. hit rate 0.76% among 410,000. HepG2 CAGA-GFP viability, ATP luminescence, 18 h
#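 HepG2 CAGA-GFP cells (1000/well, DMEM with 1% FBS) received compound, then TGF-beta at 500 pg/mL final, and were incubated 18 hours at 37 degrees C. Viability was read by CellTiter-Glo luminescence. Media-only wells were set as complete cell-killing and DMSO as no toxicity.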
# TGFb SMAD3 inh: TGF-b pathway inhibition; hit rate 1.2% among 410,000; Potency, µM (titrated, usually from 46.1 µM), for the others: at the highest dose activity, negative = inhibition, most hits filed as inhibitors; HepG2 CAGA-GFP TGF-b/SMAD3 reporter, GFP fluorescence, 18 h; TGF-beta stimulated, 500 pg/mL final; further: on the % scale 0 is the no-effect control and ±100 the full control effect; nearly all actives have a fitted effect of over 65% in size
#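 Inhibition of TGF-beta-driven CAGA-GFP reporter expression in HEPG2 cells is measured by cellular GFP fluorescence after 18 h stimulation with 500 pg/mL recombinant TGF-beta in 1% FBS medium at 37 degrees C.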
# * = called active by the depositor; i = inactive; ? = inconclusive; / = no result shown; [ ] = dose if it differs, or a comment. The call rests on the fitted dose curve; in most records, active means well fitted curve in the direction sought with a large enough effect; inconclusive means small, poorly fitted or top-dose-only effect, or another doubt; inactive means no such curve, though single readings can be large; an effect the other way counts as inactive or inconclusive. Potency means the concentration at half of the fitted maximal effect.
SMILES,HT1080 IDH1KD tx,HT1080-NT tox,ATXN2 expr inh,ATXN viability,HepG2 viability,TGFb SMAD3 inh
Cc1ccc2c(C(=O)N3CCN(c4ccccc4)CC3)cc(-c3cccnc3)nc2c1C,23µM*,?,-15%,i,-4%,-8%
COCCNC(=S)N(CCc1c(C)[nH]c2ccc(F)cc12)Cc1cccs1,-4%,?,-36%,?,-52%,?
Nc1nc(CCl)nc(Nc2ccc3ccccc3c2)n1,8.2µM*,2.1µM*,3.8µM*,3.4µM*,-64%,?
Cc1ccc(NC(=S)NNc2ncc(C(F)(F)F)cc2Cl)cc1,?,?,17µM*,i,-40%,?
COc1ccc2cc(CNCc3nonc3C)c(N3CCCC(CO)C3)nc2c1 (stereo not drawn),/,/,/,i,/,/
COc1ccc(CNc2ncnc3sccc23)cc1OC,-27%,?,-21%,i,5%,4%
CCn1c(C(=O)N2CCC(C(=O)N3CCN(c4cccc(C)c4C)CC3)CC2)cc2sccc21,/,/,/,/,-13%,11µM*
COc1ccccc1NC(=O)Cc1csc(NC(=S)Nc2ccccc2)n1,3.2µM*,3.5µM*,-13%,?,-37%,14µM*
CC[C@@H](C)[C@H](CN[C@H](CNC)C(C)C)NC[C@@H](C)c1ccc(CC(C)C)cc1,?,?,28µM*,/,-111%,?
COc1cc(OC)c2c(-c3ccccc3)cc(=O)oc2c1C(CCN1CCCC(C)C1)c1ccc2c(c1)OCO2 (stereo not drawn),-26%,?,?,10µM*,-20%,?
CC(=O)Oc1ccc2c(c1)CC[C@@H]1[C@@H]2CC[C@]2(C)[C@@H](O)CC[C@@H]12,/,/,-9%,?,/,/
COc1ccc(C2NCCc3c2[nH]c2ccccc32)cc1CN1CCc2cc(OC)c(OC)cc2C1C (stereo not drawn),?,18µM*,?,i,-44%,-17%
CSc1nc(C2CC2)cc(-c2cccs2)c1C#N,?,32µM*,-2%,i,-34%,5.6µM*
O=C1/C(=C/c2ccccc2)CN(C(=O)CCN2CCOCC2)C/C1=C\c1ccccc1,?,?,27µM*,21µM*,16µM*,2.2µM*
COc1ccc(CNC(=O)C(CCSC)NS(=O)(=O)c2ccc3c(c2)oc(=O)n3C)cc1 (stereo not drawn),/,/,/,/,3%,-3%
CN(Cc1cccc2cnccc12)C(=O)c1cc(COc2ccc(F)cc2F)on1,-13%,4%,?,i,-39%,-17%
O=C1S/C(=C\c2ccc(N3CCOCC3)o2)C(=O)N1Cc1ccc(F)cc1,3.2µM*,6.3µM*,-15%,i,-18%,-6%
Cc1oc(=O)oc1COC(=O)[C@@H]1N2C(=O)[C@@H](NC(=O)[C@H](N)c3ccccc3)[C@H]2SC1(C)C,/,/,3%,i,/,/
CC(=O)Nc1ccc(NC(=O)COc2c(C)cc(Br)cc2C)cc1,-8%,-9%,14%,i,-30%,-24%
CN(C)CCCNc1nc2cc(-c3ccsc3)sc2c(=O)n1C,?,?,-33%,i,1%,-20%
COc1ccc(-n2nc3c(N4CCCC(C(=O)NCc5ccccc5C)C4)nnc(C)c3c2C)cc1 (stereo not drawn),/,/,/,/,-74%,5µM*
COc1ccc(Cn2cc(CN3CC(N4CCN(Cc5ccccc5F)CC4)CS3(=O)=O)nn2)cc1 (stereo not drawn),23µM*,-5%,-4%,i,/,/
S=Cc1nc2ccccc2[nH]1,/,/,/,/,-1%,-1%
CCCCCc1cc(=O)oc2c(C(CCN3CCCCC3)c3cc(OC)c(OC)c(OC)c3)c(OC)cc(OC)c12 (stereo not drawn),?,21µM*,32µM*,20µM*,13µM*,16µM*
CCc1cccc(NC(=O)CN2C(=O)COc3ccc(S(=O)(=O)Nc4ccccc4)cc32)c1,/,/,-10%,?,-49%,?
SMILES,HT1080 IDH1KD tx,HT1080-NT tox,ATXN2 expr inh,ATXN viability,HepG2 viability,TGFb SMAD3 inh
O=C(Oc1c(CN2CCOCC2)cc(Cl)c2cccnc12)c1ccc(F)cc1,?,?,?,?,-39%,?
CCn1cc(C(=O)NCCCN2CCCC(C)C2)c(=O)c2cc(S(=O)(=O)N3CCc4ccccc4C3)ccc21 (stereo not drawn),21µM*,?,?,i,-32%,-29%
COc1ccc(OC)c(-c2cc(Cl)c3c(c2)CC(CNC(=O)c2cccnc2SC)O3)c1 (stereo not drawn),/,/,/,i,/,/
Cn1nc(-c2ccc(C(=O)Nc3cccc(Cl)c3)cc2)c2ccccc2c1=O,?,?,16µM*,40µM*,-29%,-9%
CCN1C(=O)[C@@H]2[C@@H]3CN(S(=O)(=O)c4ccc(C)cc4)[C@@H](c4ccccc4)[C@@H]3C(=O)C[C@@H]2C1=O,19%,16%,9%,i,-20%,-8%
Cc1cccc(NC(=O)Nc2cccc(C#N)c2)n1,-4%,-11%,59%,i,-48%,?
Cc1ccc(SCc2[nH]nc3c2C(c2ccc(C)o2)C(C#N)=C(N)O3)cc1 (stereo not drawn),?,-17%,-17%,i,-69%,?
CCCCN(C)CC(O)Cn1cc(/C=C/C(=O)c2ccc(Br)cc2)c2ccccc21 (stereo not drawn),/,/,-9%,/,-97%,?
COC(=O)[C@@H]1C[C@@H](NC(=O)c2ccc(C(F)(F)F)cc2)CN1Cc1cccc(O)c1,/,/,/,i,/,/
Cc1cc(SC#N)cc(C)c1NC(=O)CCl,23µM*,18µM*,-9%,?,11µM*,?
COc1ccc(OC)c(CN2CCC3(CCC(CNC(=O)c4ccco4)O3)CC2)c1 (stereo not drawn),/,/,/,i,/,/
Cc1cc(/C=N/n2cnnc2)c(C)n1-c1ccc(Cl)cc1,-4%,-7%,-1%,i,0%,13%
O=C(NCc1ccc(F)cc1)C1CCN(S(=O)(=O)c2ccc3c(c2)CCCN3C(=O)C2CCC2)CC1,/,/,-20%,?,-37%,?
Nc1ccn([C@@H]2O[C@H](CO)[C@@H](O)C2(F)F)c(=O)n1,/,/,32µM*,?,/,/
O=C1[C@@H](Oc2ccccc2)[C@@H](c2cccnc2)N1c1ccccc1,21µM*,?,?,?,-19%,-16%
CC1CCc2nc(NC(=O)c3ccco3)sc2C1 (stereo not drawn),-15%,-14%,11µM*,i,-40%,-2%
c1ccc(-c2cccc(-c3ccccn3)n2)nc1,0.28µM*,?,?,?,-56%,42%
CO[C@H]1C=CO[C@@]2(C)Oc3c(C)c(O)c4c(O)c(c(C=NN5CCN(C)CC5)c(O)c4c3C2=O)NC(=O)C(C)=CC=C[C@H](C)[C@H](O)[C@@H](C)[C@@H](O)[C@@H](C)[C@H](OC(C)=O)[C@H]1C,/,/,0%[18.9 µM],/,/,/
CCCn1ccc2c(OCC(=O)Nc3ccc(OC)c(OC)c3)cccc2c1=O,/,/,?,?,-18%,-26%
Cc1cc(Nc2nc3ccccc3nc2Cl)n(-c2ccccc2)n1,13µM*,?,-9%,i,-1%,-11%
